This is an account of results in PubChem BioAssay (Tox21).

Records with an inconclusive call do not appear. Values without a mark were called inactive. Calls of active or inactive are those of the source. Unless noted, the call rests on the fitted dose curve; in most records, active means well fitted curve in the direction sought with a large enough effect in the repeat runs; inconclusive means weak or mixed curves; inactive means no such curve, though single readings can be large; an effect the other way counts as inactive or inconclusive.

Assay [1] in a line: qHTS assay to identify small molecule antagonists of the thyroid receptor (TR) signaling pathway - cell viability counter screen (AID 743064). Further: nearly all actives have a fitted effect of over 50% in size. In outline: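 Same-well viability check: GH3.TRE-Luc cells stimulated with 1 nM T3 alongside test compound for 23.5 h, followed by CellTiter-Fluor fluorescence.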
For orientation: In qHTS, concentration-response curves come from the screen itself.

Assay [2] in a line: qHTS assay to identify small molecule antagonists of the thyroid receptor (TR) signaling pathway (AID 743065). Further: series mostly up to about 70 µM; nearly all actives have a fitted effect of over 55% in size. The method in brief:
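GH3.TRE-Luc rat pituitary cells (two TREs driving luciferase) were dosed with compound, then stimulated with 1 nM T3 (final) for 23.5 h at 37 C. ONE-Glo luminescence was the read-out, with CellTiter-Fluor fluorescence as the cytotoxicity counter-screen.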

Assay [3] has as its system thyroid hormone receptor (rat, GH3 cells). Put plainly: qHTS assay to identify small molecule agonists of the thyroid receptor (TR) signaling pathway (AID 743066; calls by dose curve).
Assay [4] is described as follows: qHTS assay to identify small molecule antagonists of the estrogen receptor alpha (ER-alpha) signaling pathway - cell viability counter screen (AID 743074; calls by dose curve;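 further: HEK293 cells carrying ER-alpha-UAS-bla reporter stimulated with 17beta-estradiol; nearly all actives have a fitted effect of over 45% in size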).
Assay [5] can be described thus: qHTS assay to identify small molecule antagonists of the estrogen receptor alpha (ER-alpha) signaling pathway using the BG1 cell line - cell viability counter screen (AID 743081).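 Further: compound given together with 17beta-estradiol as the ER stimulus; series mostly up to about 70 µM; nearly all actives have a fitted effect of over 45% in size.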
Another assay addresses Aromatase (Homo sapiens) (UniProt P11511). Put plainly: qHTS assay to identify aromatase inhibitors (AID 743083). Further: nearly all actives have a fitted effect of over 55% in size. Further: potency means the concentration at half of the fitted maximal effect. On activity, negative = inhibition: series mostly up to about 70 µM.
The nature of assay [6]: qHTS assay to identify aromatase inhibitors - cell viability counter screen (AID 743084).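 Further: cells stimulated with testosterone during compound exposure; nearly all actives have a fitted effect of over 55% in size.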
For assay [7], the target named is Aryl hydrocarbon receptor (Homo sapiens) (UniProt P35869). The experiment in a line: qHTS assay to identify small molecule that activate the aryl hydrocarbon receptor (AhR) signaling pathway (AID 743085). Further: nearly all actives have a fitted effect of over 15% in size. Further: potency means the concentration at half of the fitted maximal effect.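 On activation: HG2L7.5c1 human HepG2 liver cells with stably integrated DRE-driven firefly reporter; series mostly up to about 70 µM.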 The method in brief: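 Reporter assay in engineered HepG2 line HG2L7.5c1, whose plasmid carries twenty dioxin responsive elements upstream of firefly luciferase. Treatment lasted 24 h at 37C; ONE-Glo luminescence gauged induction.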

Assay [8] can be described thus: qHTS assay to identify small molecule that activate the aryl hydrocarbon receptor (AhR) signaling pathway - cell viability counter screen (AID 743086).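 Further: HepG2 liver cells carrying the AhR DRE luciferase reporter; series mostly up to about 70 µM; nearly all actives have a fitted effect of over 45% in size.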 In outline: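 HepG2-AhR-luc (HG2L7.5c1) cells, 4000/well, treated 24 h at 37 C with compound; viability measured as CellTiter-Fluor fluorescence after 30 min in the same wells as the luciferase read.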
The target in assay [9] is Peroxisome proliferator-activated receptor gamma (Homo sapiens) (UniProt P37231). The experiment in a line: qHTS assay to identify small molecule agonists of the peroxisome proliferator-activated receptor gamma (PPARg) signaling pathway (AID 743094; active means well fitted activation curve with a large enough effect in the signal ratio in the repeat runs, not every such curve was filed as active; the % refers to the signal ratio). In outline: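 Cells from the PPARg UAS-bla HEK293H line are plated and incubated 5 h at 37C. Compounds in DMSO are pinned in and left 17 h at 37C. LiveBLAzer B/G substrate is then added for 1 h at room temperature before fluorescence is measured.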

Assay [10] has the same target. The experiment in a line: qHTS assay to identify small molecule antagonists of the peroxisome proliferator-activated receptor gamma (PPARg) signaling pathway (AID 743191; calls by dose curve; further: series mostly up to about 63 µM; nearly all actives have a fitted effect of over 30% in size). In outline: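 GeneBLAzer PPARg UAS-bla HEK293H cells, 5 h post-plating, exposed to compounds 17 h at 37C. LiveBLAzer B/G FRET substrate added for 1 h at room temperature; beta-lactamase reporter read by fluorescence intensity.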

A short description of assay [11]: qHTS assay to identify small molecule antagonists of the peroxisome proliferator-activated receptor gamma (PPARg) signaling pathway - cell viability counter screen (AID 743194). Further: nearly all actives have a fitted effect of over 55% in size. The method in brief: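 Cytotoxicity counter screen in PPARg-bla HEK293H cells, same wells as reporter assay. Compounds plus 50 nM rosiglitazone (final) for 17 h at 37 C, then viability read by CellTiter-Glo luminescence.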

The nature of assay [12]: qHTS assay for small molecule agonists of the antioxidant response element (ARE) signaling pathway - cell viability counter screen (AID 743203; calls by dose curve; further: nearly all actives have a fitted effect of over 55% in size). The method in brief:
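Cytotoxicity was tested in parallel with the ARE reporter screen. ARE-bla HepG2 cells were exposed to compounds for 16 hrs, and viability was taken from CellTiter-Glo luminescence.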

Assay [13] in a line: qHTS assay for small molecule activators of the heat shock response signaling pathway - cell viability counter screen (AID 743209). Further: nearly all actives have a fitted effect of over 50% in size. In outline:
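Cytotoxicity counter screen run in parallel with the HSE beta-lactamase reporter, using the same wells. HeLa HSE-bla cells received compound for 5 h at 37 C; ATP-based CellTiter-Glo luminescence was measured after 30 min at room temperature.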

Assay [14] can be described thus: qHTS assay for small molecule activators of the heat shock response signaling pathway (AID 743210; active means well fitted activation curve with a large enough effect in the signal ratio in the repeat runs, with a control signal flat, not every such curve was filed as active; the % refers to the signal ratio;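 further: HeLa cells with beta-lactamase reporter driven by heat shock elements; series mostly up to about 63 µM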). In outline:
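Following overnight attachment, HSE-bla HeLa cells received test compounds for 5 h at 37 C; beta-lactamase activity was then detected via FRET substrate fluorescence.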

A short description of assay [15]: qHTS assay for small molecule agonists of the antioxidant response element (ARE) signaling pathway (AID 743202; active means well fitted activation curve with a large enough effect in the signal ratio in the repeat runs, not every such curve was filed as active; the % refers to the signal ratio; further: potency means the concentration at half of the fitted maximal effect). In outline:
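HepG2 ARE-bla cells; 16 h treatment at 37 C; FRET-based beta-lactamase fluorescence read after 2 h substrate incubation at room temperature.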
On the % scale 0 is the no-effect control and ±100 the full control effect.

Sequence of Aryl hydrocarbon receptor (Homo sapiens) (P35869 whole entry, looked up): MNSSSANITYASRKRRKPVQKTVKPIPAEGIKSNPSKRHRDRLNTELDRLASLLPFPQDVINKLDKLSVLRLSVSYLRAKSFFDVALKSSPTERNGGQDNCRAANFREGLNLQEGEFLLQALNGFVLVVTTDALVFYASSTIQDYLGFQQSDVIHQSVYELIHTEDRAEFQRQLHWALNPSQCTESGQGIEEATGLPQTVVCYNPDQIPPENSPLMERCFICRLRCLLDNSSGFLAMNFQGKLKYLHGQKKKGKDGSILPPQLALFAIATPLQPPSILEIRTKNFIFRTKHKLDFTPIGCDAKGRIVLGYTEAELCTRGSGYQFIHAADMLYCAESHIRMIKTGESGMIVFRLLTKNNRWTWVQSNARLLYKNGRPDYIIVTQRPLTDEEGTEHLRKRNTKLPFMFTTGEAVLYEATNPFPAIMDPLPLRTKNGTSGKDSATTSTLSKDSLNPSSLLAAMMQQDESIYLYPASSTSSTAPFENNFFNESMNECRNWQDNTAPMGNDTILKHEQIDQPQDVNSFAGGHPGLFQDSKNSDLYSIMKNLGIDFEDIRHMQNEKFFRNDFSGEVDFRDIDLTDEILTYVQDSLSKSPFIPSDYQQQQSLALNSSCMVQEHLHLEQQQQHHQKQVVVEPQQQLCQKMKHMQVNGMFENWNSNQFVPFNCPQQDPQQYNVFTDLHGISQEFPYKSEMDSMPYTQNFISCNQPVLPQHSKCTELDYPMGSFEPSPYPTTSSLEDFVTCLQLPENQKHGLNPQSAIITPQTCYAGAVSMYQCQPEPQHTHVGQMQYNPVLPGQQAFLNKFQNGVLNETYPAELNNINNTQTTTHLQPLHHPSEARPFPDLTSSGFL
Sequence of Peroxisome proliferator-activated receptor gamma (Homo sapiens) (P37231 whole entry, looked up): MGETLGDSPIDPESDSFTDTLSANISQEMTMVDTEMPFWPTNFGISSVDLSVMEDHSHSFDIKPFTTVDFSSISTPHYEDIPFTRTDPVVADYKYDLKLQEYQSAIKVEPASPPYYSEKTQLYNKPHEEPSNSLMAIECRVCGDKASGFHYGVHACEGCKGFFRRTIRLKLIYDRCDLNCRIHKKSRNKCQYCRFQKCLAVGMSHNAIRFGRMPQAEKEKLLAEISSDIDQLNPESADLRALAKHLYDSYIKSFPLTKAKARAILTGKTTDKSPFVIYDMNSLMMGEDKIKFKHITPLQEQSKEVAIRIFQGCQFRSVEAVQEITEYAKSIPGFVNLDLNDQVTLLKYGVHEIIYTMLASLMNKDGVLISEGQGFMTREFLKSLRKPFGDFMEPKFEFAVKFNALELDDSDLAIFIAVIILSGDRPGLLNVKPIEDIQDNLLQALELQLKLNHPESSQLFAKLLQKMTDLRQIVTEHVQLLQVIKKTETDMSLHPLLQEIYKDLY
Sequence of Aromatase (Homo sapiens) (P11511 whole entry, looked up): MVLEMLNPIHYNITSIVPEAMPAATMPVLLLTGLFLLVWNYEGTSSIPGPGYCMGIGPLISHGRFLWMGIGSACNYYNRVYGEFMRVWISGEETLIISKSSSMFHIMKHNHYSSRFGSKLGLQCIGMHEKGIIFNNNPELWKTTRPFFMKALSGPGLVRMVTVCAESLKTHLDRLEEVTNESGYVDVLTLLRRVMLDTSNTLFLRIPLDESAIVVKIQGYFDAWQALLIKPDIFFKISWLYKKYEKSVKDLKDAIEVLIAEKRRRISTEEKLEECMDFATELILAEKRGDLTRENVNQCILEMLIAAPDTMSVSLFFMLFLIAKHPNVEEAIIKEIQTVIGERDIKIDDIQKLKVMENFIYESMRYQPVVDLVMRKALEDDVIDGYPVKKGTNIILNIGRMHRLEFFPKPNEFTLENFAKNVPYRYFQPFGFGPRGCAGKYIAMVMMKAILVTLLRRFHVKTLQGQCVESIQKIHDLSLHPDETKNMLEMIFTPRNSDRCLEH

As to `FC(F)(F)c1ccccc1-n1ccnc1`, the Potency result in [1], in assay [2], in assay [6], in assay [7], in assay [8] and in [10] was “inactive” each time. In addition, the call in assay [3], in [4], in assay [5], in assay [9], in [11] and in assay [12] was inactive. The outcome in assay [13] and in [14] was inactive. In the assay with Aromatase (Homo sapiens), the Potency is 6.68 µM (active).

With `C=CCCCCCCCCCCCC`, the Potency result (in assay [1]; in assay [2]; in the assay with Aromatase (Homo sapiens); in assay [6]; in assay [7]; in assay [8]) was “inactive” each time. For the same molecule, the Potency entry in assay [10] is “inactive”. Besides, the outcome in assay [3], in assay [5], in [9], in assay [11], in assay [13] and in assay [14] was inactive.

With `C=Cc1ccccn1`, the Potency entry (in assay [1]; in assay [2]; in the assay with Aromatase (Homo sapiens); in assay [6]; in [7]; in [8]) was “inactive” in each case. For the same molecule, the Potency result in assay [10] and in assay [15] was “inactive” in each case. In addition, the outcome in [3], in assay [5], in assay [9], in assay [12], in [13] and in assay [14] was inactive.

`C=CC(OCC)OCC`: the Potency result (in [1]; in assay [2]; with Aromatase (Homo sapiens); in assay [8]) was “inactive” throughout. Besides, the outcome in assay [3], in assay [4], in [5], in assay [9], in assay [11] and in assay [12] was inactive. The outcome in [13] was inactive. Also, the Potency is 60.4 µM (active) in assay [7] and 34 µM (active) in assay [15].

`CCN(CC)CC(=O)Nc1c(C)cccc1C`: the Potency entry in assay [1], in assay [2], in [6], in assay [8] and in assay [15] was “inactive” throughout. For the same molecule, the result in assay [3], in [4], in assay [5], in assay [11], in [12] and in [13] was inactive. Also, in assay [14], the result was inactive.

As for `COC(=O)C1CC(=O)C(C(=O)OC)CC1=O` (configuration not stated), in assay [1], the activity change, negative = cytotoxic was 29.4% [at 8.44 µM]. Besides, the figures for the activity, negative = inhibition (in assay [2]; in the assay with Aromatase (Homo sapiens)) were -0.0159% [at 8.44 µM] and 8.29% [at 8.47 µM], respectively. In addition, the activation in [3] was -0.929% [at 8.08 µM]; in assay [7] it was 0.473% [at 8.47 µM]; in assay [9] it was -2.09% [at 7.08 µM]; in assay [15] it was -4.53% [at 8.36 µM]. In assay [4], the activity, negative = cytotoxicity was 10.1% [at 6.72 µM]. Also, in assay [10], the ratio activity, negative = inhibition was 0.96% [at 5.95 µM]. Moreover, the activity change, negative = cytotoxicity in [11] is 17.9% [at 5.95 µM]; in assay [13], 12.2% [at 5.95 µM]. The viability change, negative = cytotoxic in [12] was -0.839% [at 8.36 µM].

`O=P(O)(O)OP(=O)(O)O`: the Potency result in assay [1], in [8] and in assay [15] was “inactive” in each case. Besides, the molecule was called inactive in assay [4], in assay [5], in [11], in [12], in [13] and in assay [14].

As for `CC(C)NCC(O)COc1cccc2[nH]ccc12` (configuration not stated), the Potency result (in assay [1]; in [2]; in the assay with Aromatase (Homo sapiens); in assay [6]; in assay [15]) was “inactive” each time. Also, the call in assay [3], in [4], in assay [5], in [9], in assay [12] and in [13] was inactive. Further, the molecule was called inactive in [14].

For `OC[C@H](Cc1cccc(O)c1)[C@H](CO)Cc1cccc(O)c1`, the Potency result (in assay [1]; with Aromatase (Homo sapiens); in [6]; in assay [7]; in assay [10]) was “inactive” in each case. In addition, the outcome in assay [3], in assay [4], in [5], in assay [9], in assay [11] and in assay [12] was inactive. Also, in assay [13], the molecule was classed as inactive.
